Values joined by “and” are separate entries in the source; they are usually repeats but may differ in a detail not shown here. Equal entries are not always repeated. In all, about 5,500 compounds went through this assay and about 2,000 (36%) were called active. Not shown: some 18% with an inconclusive outcome. Rule as the data show it: active = normalized growth mostly below about 0.91 (no sharp cut-off); inconclusive = no clear call, values can overlap the other calls; inactive = mostly above about 0.92. The list shows a part of the results.
Assay: chemical genetic growth profiling, strain panel (AID 1159580);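 also: tested at 20 µM; growth read once vehicle control cultures reached saturation at 30 °C; 1 = growth at the plate median or of vehicle wells; lower values mean less growth of the strain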
Conditions: S. cerevisiae deletion strains, growth OD

Measured: normalized growth

COc1ccc(-c2coc3cc(O)ccc3c2=O)cc1
inactive: locus YAL021C, strain ccr4, stronger effect = lower value 1 | locus YAL026C, strain drs2, stronger effect = lower value 0.943 | locus YAL030W, strain snc1, stronger effect = lower value 0.986 | locus YBL061C, strain skt5, stronger effect = lower value 0.983 | locus YBR009C, strain hhf1, stronger effect = lower value 0.953 | locus YBR023C, strain chs3, stronger effect = lower value 0.98 | locus YBR171W, strain sec66, stronger effect = lower value 0.973 | locus YBR229C, strain ROT2, stronger effect = lower value 0.967 | locus YBR231C, strain swc5, stronger effect = lower value 0.964 | locus YBR279W, strain paf1, stronger effect = lower value 0.993 | locus YCL011C, strain gbp2, stronger effect = lower value 0.965 | locus YCL016C, strain dcc1, stronger effect = lower value 0.974 | locus YCL029C, strain bik1, stronger effect = lower value 0.949 | locus YCL061C, strain MRC1, stronger effect = lower value 0.959 | locus YCL069W, strain vba3, stronger effect = lower value 0.98 | locus YCR088W, strain abp1, stronger effect = lower value 0.982 | locus YDL005C, strain med2, stronger effect = lower value 0.982 | locus YDL035C, strain GPR1, stronger effect = lower value 0.933 | locus YDL040C, strain nat1, stronger effect = lower value 0.985 | locus YDL074C, strain BRE1, stronger effect = lower value 0.839 | locus YDL101C, strain DUN1, stronger effect = lower value 0.916 | locus YDL185W, strain tfp1, stronger effect = lower value 0.964 | locus YDR001C, strain nth1, stronger effect = lower value 0.978 | locus YDR069C, strain doa4, stronger effect = lower value 1.01 | locus YDR101C, strain arx1, stronger effect = lower value 0.941 | locus YDR137W, strain rgp1, stronger effect = lower value 0.906 | locus YDR159W, strain sac3, stronger effect = lower value 0.955 | locus YDR162C, strain NBP2, stronger effect = lower value 0.894 | locus YDR195W, strain ref2 1.13 | locus YDR297W, strain sur2, stronger effect = lower value 0.978 | locus YDR334W, strain swr1, stronger effect = lower value 0.989 | locus YDR335W, strain msn5, stronger effect = lower value 0.99 | locus YDR388W, stronger effect = lower value 0.964 | locus YEL003W, strain gim4, stronger effect = lower value 0.977 | locus YEL037C, strain rad23, stronger effect = lower value 0.983 | locus YEL061C, strain CIN8 (second series), stronger effect = lower value 0.986 | locus YER015W, strain faa2, stronger effect = lower value 0.989 | locus YER016W, strain bim1, stronger effect = lower value 0.979 | locus YER110C, stronger effect = lower value 0.974 | locus YER111C, strain swi4, stronger effect = lower value 0.992 | locus YER155C, strain BEM2 (second series), stronger effect = lower value 0.907 | locus YER155C, strain BEM2, stronger effect = lower value 0.962 | locus YER167W, strain BCK2, stronger effect = lower value 0.973 | locus YFR010W, strain ubp6, stronger effect = lower value 0.984 | locus YGL167C, strain pmr1, stronger effect = lower value 0.997 | locus YGL173C, strain kem1, stronger effect = lower value 0.979 | locus YGL227W, strain vid30, stronger effect = lower value 0.981 | locus YGL240W, strain doc1, stronger effect = lower value 0.916 | locus YGL253W, strain hxk2, stronger effect = lower value 0.932 | locus YHR013C, strain ard1, stronger effect = lower value 0.977 | locus YHR027C, strain rpn1, stronger effect = lower value 0.995 | locus YHR030C, strain SLT2, stronger effect = lower value 0.975 and 0.906 | locus YHR079C, strain IRE1 (second series), stronger effect = lower value 0.969 | locus YHR079C, strain IRE1, stronger effect = lower value 0.936 | locus YHR094C, strain hxt1, stronger effect = lower value 0.96 | locus YHR129C, strain ARP1, stronger effect = lower value 0.929 | locus YHR142W, strain chs7, stronger effect = lower value 0.893 | locus YIL066C, strain RNR3, stronger effect = lower value 0.957 | locus YIL073C, strain SPO22, stronger effect = lower value 0.886 | locus YIL125W, strain kgd1, stronger effect = lower value 0.966 | locus YIR030C, strain dcg1, stronger effect = lower value 0.961 | locus YJL092W, strain hpr5, stronger effect = lower value 0.974 | locus YJL095W, strain BCK1 (second series), stronger effect = lower value 0.987 | locus YJL095W, strain BCK1, stronger effect = lower value 0.81 and 0.908 | locus YJL115W, strain asf1, stronger effect = lower value 0.998 | locus YJL129C, strain trk1, stronger effect = lower value 0.954 | locus YJL134W, strain LCB3, stronger effect = lower value 0.98 | locus YJL154C, strain vps35, stronger effect = lower value 0.982 | locus YJL164C, strain tpk1, stronger effect = lower value 0.943 | locus YJL166W, strain qcr8, stronger effect = lower value 0.951 | locus YJL168C, strain set2, stronger effect = lower value 0.977 | locus YJL187C, strain SWE1 (second series), stronger effect = lower value 0.879 | locus YJL187C, strain SWE1, stronger effect = lower value 0.984 | locus YJR066W, strain TOR1, stronger effect = lower value 0.836 | locus YKL009W, strain mrt4, stronger effect = lower value 0.914 | locus YKL068W, stronger effect = lower value 0.965 | locus YKL085W, strain MDH1 (second series), stronger effect = lower value 0.968 | locus YKL085W, strain MDH1, stronger effect = lower value 0.968 | locus YKL160W, strain elf1, stronger effect = lower value 0.942 | locus YKR026C, strain gcn3, stronger effect = lower value 0.981 | locus YKR091W, strain srl3, stronger effect = lower value 0.984 | locus YLL001W, strain dnm1, stronger effect = lower value 0.954 | locus YLL026W, stronger effect = lower value 0.977 | locus YLL041C, strain sdh2, stronger effect = lower value 0.983 | locus YLR027C, strain aat2, stronger effect = lower value 0.965 | locus YLR039C, strain RIC1, stronger effect = lower value 0.784 | locus YLR058C, strain SHM2, stronger effect = lower value 0.906 | locus YLR102C, strain apc9, stronger effect = lower value 0.975 | locus YLR113W, strain HOG1, stronger effect = lower value 0.992 | locus YLR221C, strain rsa3, stronger effect = lower value 0.929 | locus YLR258W, strain gsy2, stronger effect = lower value 0.99 | locus YLR262C, strain YPT6 (second series), stronger effect = lower value 0.881 | locus YLR268W, strain sec22, stronger effect = lower value 0.9 | locus YLR320W, strain mms22, stronger effect = lower value 0.919 | locus YLR342W, strain FKS1 (second series), stronger effect = lower value 0.876 | locus YLR342W, strain FKS1, stronger effect = lower value 0.975 | locus YLR357W, strain rsc2, stronger effect = lower value 0.95 | locus YLR371W, strain rom2, stronger effect = lower value 0.993 | locus YLR384C, strain iki3, stronger effect = lower value 0.989 | locus YML016C, strain PPZ1, stronger effect = lower value 0.959 | locus YML032C, strain rad52, stronger effect = lower value 0.933 | locus YML120C, strain ndi1, stronger effect = lower value 0.955 | locus YML124C, strain tub3, stronger effect = lower value 0.974 | locus YMR058W, strain fet3, stronger effect = lower value 0.952 | locus YMR078C, strain ctf18, stronger effect = lower value 0.961 | locus YMR125W, strain sto1, stronger effect = lower value 0.98 | locus YMR129W, stronger effect = lower value 0.981 | locus YMR205C, strain PFK2, stronger effect = lower value 0.972 | locus YMR223W, strain ubp8, stronger effect = lower value 0.913 | locus YMR231W, strain pep5, stronger effect = lower value 1 | locus YMR307W, strain GAS1, stronger effect = lower value 0.706 | locus YNL067W, strain RPL9B, stronger effect = lower value 0.87 | locus YNL071W, strain lat1, stronger effect = lower value 0.924 | locus YNL183C, strain NPR1, stronger effect = lower value 0.872 | locus YNL209W, strain ssb2, stronger effect = lower value 0.987 | locus YNL248C, strain rpa49, stronger effect = lower value 0.94 | locus YNL250W, strain rad50, stronger effect = lower value 0.944 | locus YNL271C, strain bni1, stronger effect = lower value 0.941 | locus YNL298W, strain CLA4, stronger effect = lower value 0.928 | locus YNL322C, strain KRE1 (second series), stronger effect = lower value 0.979 | locus YNR049C, strain mso1, stronger effect = lower value 0.986 | locus YNR052C, strain pop2, stronger effect = lower value 0.927 | locus YOL012C, strain htz1 0.948 | locus YOL147C, strain pex11, stronger effect = lower value 0.934 | locus YOR001W, strain rrp6, stronger effect = lower value 0.952 | locus YOR061W, strain CKA2, stronger effect = lower value 0.985 | locus YOR069W, strain VPS5, stronger effect = lower value 0.927 | locus YOR070C, strain gyp1, stronger effect = lower value 0.975 | locus YOR080W, strain dia2, stronger effect = lower value 0.993 | locus YOR083W, strain WHI5, stronger effect = lower value 0.91 | locus YOR106W, strain vam3, stronger effect = lower value 0.915 | locus YOR136W, strain idh2, stronger effect = lower value 0.95 | locus YOR144C, strain elg1, stronger effect = lower value 0.968 | locus YOR184W, strain ser1, stronger effect = lower value 0.931 | locus YOR231W, strain MKK1, stronger effect = lower value 0.934 | locus YOR265W, strain rbl2, stronger effect = lower value 0.999 | locus YOR270C, strain vph1, stronger effect = lower value 0.807 | locus YOR290C, strain snf2, stronger effect = lower value 0.88 | locus YOR316C, strain cot1, stronger effect = lower value 0.96 | locus YPL051W, strain arl3, stronger effect = lower value 0.943 | locus YPL078C, strain atp4, stronger effect = lower value 0.905 | locus YPL106C, strain sse1, stronger effect = lower value 0.984 | locus YPL240C, strain hsp82, stronger effect = lower value 0.984 | locus YPL241C, strain CIN2, stronger effect = lower value 0.998 | locus YPL256C, strain CLN2, stronger effect = lower value 0.922 | locus YPR119W, strain clb2, stronger effect = lower value 0.973 | locus YPR141C, strain kar3, stronger effect = lower value 0.967 | locus YPR167C, strain met16, stronger effect = lower value 0.93 | strain wtn01, stronger effect = lower value 0.911
active: locus YBR021W, strain FUR4, stronger effect = lower value 0.751 | locus YDL192W, strain arf1, stronger effect = lower value 0.912 | locus YDR318W, strain mcm21, stronger effect = lower value 0.896 | locus YDR392W, strain spt3, stronger effect = lower value 0.726 | locus YDR502C, strain sam2, stronger effect = lower value 0.878 | locus YGL078C, strain dbp3, stronger effect = lower value 0.91 | locus YGL086W, strain mad1, stronger effect = lower value 0.884 | locus YGL248W, strain PDE1, stronger effect = lower value 0.853 | locus YGR135W, strain pre9, stronger effect = lower value 0.821 | locus YGR252W, strain gcn5, stronger effect = lower value 0.698 | locus YHR200W, strain rpn10, stronger effect = lower value 0.904 | locus YKR001C, strain vps1, stronger effect = lower value 0.837 | locus YLR330W, strain CHS5, stronger effect = lower value 0.896 | locus YLR418C, strain cdc73, stronger effect = lower value 0.74 | locus YNL233W, strain BNI4, stronger effect = lower value 0.827 | locus YNL307C, strain MCK1, stronger effect = lower value 0.847 | locus YPR163C, strain tif3, stronger effect = lower value 0.794

From PubChem BioAssay AID1159580 (chemical genetic matrix, 2015)
